Activity calls are given as the source filed them. The calls were made as follows: active = hit-call score of the fitted dose curve at least 0.9, where 1 is the maximum; inactive = score below 0.9.
Each compound was assayed against Estrogen receptor (Homo sapiens) (UniProt P03372) (assay: CCTE_Deisenroth_AIME_384WELL_LUC_Shift: CCTE's 384-well Estrogen Receptor Transactivation Assay with AIME metabolic competence data shift (ERTA luciferase; difference in metabolism positive and negative), Deisenroth Lab (AID 2284041);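 also: shift is response with S9 minus without S9 so positive means metabolism raised ER signal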).
Description: CCTE_Deisenroth_AIME_384WELL (AIME metabolism assay) is a cell-based, single-readout assay that uses VM7Luc4E2, a human mammary gland/breast cell line, with measurements taken at 24 hour after chemical dosing in a 384-well plate.CCTE_Deisenroth_AIME_384WELL_LUC_Shift is one of two analysis components calculated from the CCTE_Deisenroth_AIME_384WELL assay. […] AIME is optimized to impart phase I hepatic metabolism using phenobarbital/beta-naphthoflavone induced hepatic S9 from male Sprague Dawley rats. Parent chemicals are incubated for 2 hours in the AIME assay prior to transfer to the VM7Luc ERTA assay plate. […] The metabolic curve shift response is defined as the pairwise difference between the positive (AEID 2488) and negative (AEID 2490) normalized response values at each concentration for a given chemical across replicate experiments. The pairwise differences form the basis for a concentration-response curve. Standard curve fit analysis identfiied chemicals where the calculated shift was greater than the shift-derived baseline cutoff. A positive hit designation in this endpoint indicates a significant shift trend in the positive direction for bioactivation.
The AIME procedure consists of a preparative "pre-stamping" step using a barium chloride/poly-L-lysine (PLL) solution followed by "stamping" the lid in alginate-hepatic S9 (metabolism positive) or alginate-water (metabolism negative) to form microspheres. Once stamping is completed, the AIME lids are placed in duplicate microplates (metabolism positive or negative) containing chemical solutions and incubated for two hours to facilitate metabolic reactions. The conditioned medium, containing parent chemical or metabolites, is then transferred to the cell-based VM7Luc Estrogen Receptor Transactivation Assay (ERTA) for 24 hours. A typical experimental design tests a 10-point concentration series (0.002 - 200 uM) for 8 compounds (96-well format)1 or 32 compounds (384-well format)2 in single technical replicate. AIME assay controls include trans-stilbene (bioactivated control) and ethylparaben (bioinactivated control). ERTA assay plate controls include 17-beta estradiol (positive control) and DMSO (solvent control). Experiments typically comprise a minimum of four experimental replicates (n=4).

Sequence of Estrogen receptor (Homo sapiens) (P03372 whole entry, looked up): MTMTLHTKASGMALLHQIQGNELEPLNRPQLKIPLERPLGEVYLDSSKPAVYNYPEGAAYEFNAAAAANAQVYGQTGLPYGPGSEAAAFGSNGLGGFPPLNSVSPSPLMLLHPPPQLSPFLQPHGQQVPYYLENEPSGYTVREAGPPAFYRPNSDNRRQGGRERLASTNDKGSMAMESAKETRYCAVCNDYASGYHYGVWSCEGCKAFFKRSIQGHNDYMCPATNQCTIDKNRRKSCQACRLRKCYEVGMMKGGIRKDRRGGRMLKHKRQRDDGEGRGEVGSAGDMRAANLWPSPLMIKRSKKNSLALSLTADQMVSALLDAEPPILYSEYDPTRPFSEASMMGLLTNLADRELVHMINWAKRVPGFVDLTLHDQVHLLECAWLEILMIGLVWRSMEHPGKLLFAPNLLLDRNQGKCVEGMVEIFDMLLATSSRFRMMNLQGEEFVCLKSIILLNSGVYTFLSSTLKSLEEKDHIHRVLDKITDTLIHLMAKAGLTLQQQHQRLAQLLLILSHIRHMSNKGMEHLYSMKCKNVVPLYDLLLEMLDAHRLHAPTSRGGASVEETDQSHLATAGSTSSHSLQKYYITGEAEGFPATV

Structure (SMILES) | outcome | AC50
Cc1oc2c(NC(=O)c3c(Cl)cccc3Cl)cccc2c1C(C)(C)O | inactive | –
CCCCCCCCOC(=O)c1cc(O)c(O)c(O)c1 | inactive | –
CCCOC(=O)c1cc(O)c(O)c(O)c1 | inactive | –
O=c1[nH]sc2ccccc12 | inactive | –
Cc1cn([C@H]2C[C@H](N=[N+]=[N-])[C@@H](CO)O2)c(=O)[nH]c1=O | inactive | –
CCCCCCCCN(C)CCCCCCCC | inactive | –
Cc1ccc(C(C)C)cc1 | inactive | –
c1ccc2ccccc2c1 | inactive | –
O=C(O)Cn1c(=O)n(Cc2ccc(Br)cc2F)c(=O)c2ccc(Cl)cc21 | – | 53.2 µM (active)
O=C(Nc1ccc(Cl)cc1)Nc1ccc(Cl)c(Cl)c1 | inactive | –
COc1cccc([C@H](O)C2CCN(CCc3ccc(F)cc3)CC2)c1OC | inactive | –
Cc1c2ccccc2c(C)c2c1ccc1ccccc12 | inactive | –
CCN(CC)C(=O)c1cc(S(=O)(=O)Cc2ccccc2)c(N2CCC(c3ccccc3)CC2)cc1N(CC)CCN(C)C | inactive | –
COCC(C)OCC(C)OCC(C)O (centres undefined) | inactive | –
OCCO | inactive | –
CCCCCCCCCCCO | inactive | –
OC12N=C(c3ccccc3)SC1Cc1cc(Cl)ccc12 (centres undefined) | – | 3.82 µM (active)
CC(C)(C)c1cc(/C=C2\SC(N)=NC2=O)cc(C(C)(C)C)c1O | inactive | –
CC[C@H](NC(=O)c1cc(F)ccc1NS(=O)(=O)c1cccc2cccnc12)c1ccccc1 | inactive | –
